# Screens as filed in PubChem BioAssay.
# SARS PLP yeast – SARS-CoV PLP inhibition in yeast | AID 485353 | S. cerevisiae expressing SARS-CoV PLpro, growth rescue | Potency, µM (titrated, usually from 32.9 µM), usual class: activators | hit rate 0.19% among 330,000; calls by dose curve; further: nearly all actives have a fitted effect of over 55% in size
# Sm TGR block – inhibitors of Schistosoma mansoni thioredoxin glutathione reductase. purified TGR, DTNB reduction, TNB absorbance 405 nm. hit rate 3% among 360,000. AID 485364. Potency, µM (highest dose often 114 µM), actives largely listed as inhibitors; active means well fitted inhibition curve with a large enough effect; inconclusive means small, poorly fitted or top-dose-only effect; inactive means no such curve, though single readings can be large or run the other way; further: nearly all actives have a fitted effect of over 60% in size
#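 Kinetic colorimetric format: TGR-catalysed, NADPH-driven DTNB reduction monitored via TNB absorbance. Enzyme dispensed at 20 nM; compound exposure 15 min at room temperature before reaction start.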
# Hits are given with their value; . = inactive; ? = inconclusive; / = no result shown. Compounds with a hit are over-represented: about 3% of the library has one in this group of screens.
SMILES,SARS PLP yeast,Sm TGR block
CCOC(=O)c1ccccc1NC(=O)N1CCOc2ccc(Cl)cc21,/,.
CS(=O)(=O)c1ccc(C(=O)OCC(=O)Nc2cccnc2Cl)cc1[N+](=O)[O-],.,/
Nc1nc(SCc2nc3sc4c(c3c(=O)[nH]2)CCCC4)n[nH]1,.,.
CCN1C=C(Cc2ccccc2C)C2=C(C1)C(c1ccccc1C)C(C#N)=C(N)O2 (centres undefined),.,45µM
CCc1ccc(S(=O)(=O)Nc2ccc(O)c3ccccc23)cc1,.,10µM
CC1Cc2cc(S(=O)(=O)CCC(=O)Nc3ccc(Cl)cc3F)ccc2N1C(=O)C1CC1 (centres undefined),/,.
Cc1[nH]c2ccc(C(=O)N3CCN(c4cccc(Cl)c4)CC3)cc2c1C,.,.
Cc1ccc(NC(c2nnc(-c3ccccc3)o2)c2ccccc2F)c(Cl)c1 (centres undefined),/,.
COc1ccc(-n2ccnc(NCc3ccc(C)cc3)c2=O)cc1OC,/,.
Cc1ccc(S(=O)(=O)C(CNC(=O)C(=O)NCc2ccc(Cl)cc2)c2cccs2)cc1 (centres undefined),/,22.4µM
CN(C)c1ccc(C(C(=O)NC2CCCC2)N(Cc2cccnc2)C(=O)c2snc(C(N)=O)c2N)cc1 (centres undefined),.,.
Cc1ccc(CN2C(=O)C(O)(CC(=O)c3ccc(C)cc3)c3ccccc32)cc1 (centres undefined),/,.
CC(=O)c1ccc(S(=O)(=O)NCCCC(=O)N(C)Cc2ccc3c(c2)OCO3)cc1,.,16µM
CCc1ccccc1N1C(=O)CC(N2CCc3ccccc32)C1=O (centres undefined),.,/
Cc1cc(C)nc(SC2CC(=O)N(c3ccc(C)c(C)c3)C2=O)n1 (centres undefined),.,.
CNC(=S)NNC(=O)COc1ccc(C)c(C)c1,12.6µM,.
O=c1ccc(-c2ccc(S(=O)(=O)Nc3ccccc3Cl)o2)n[nH]1,.,40µM
Cc1cccc(C(=O)Nc2nnc(Cc3ccccc3)s2)c1,.,.
CCSc1nnc(N2C(=O)C(O)=C(C(=O)c3ccco3)C2c2cccc(OC)c2)s1 (centres undefined),.,?
COc1ccccc1C(=O)COC(=O)Cc1n[nH]c(=O)c2ccccc12,.,.
COc1cccc(C(=O)c2cn(CC(=O)NCc3ccccc3Cl)c3nc(C)ccc3c2=O)c1,/,.
COc1ccccc1NC(=O)c1ncn(-c2ccccc2)n1,/,.
COc1ccc(-n2nc3c(c2NC(=O)CBr)CSC3)cc1,.,40µM
N=C(N)SCc1ccc(O)c([N+](=O)[O-])c1,.,45µM
S=c1[nH]nc(-c2ccncc2)n1Cc1ccco1,.,.
SMILES,SARS PLP yeast,Sm TGR block
O=c1cc(CN2CCCc3ccccc32)nc2sccn12,.,28µM
COC(=O)c1cc2occc2n1Cc1nc(-c2ccccc2)oc1C,/,.
O=C(O)c1ccc2c(c1)C1C=CCC1C(c1ccncc1)N2 (centres undefined),.,22µM
Cc1ccc(NS(=O)(=O)c2ccc(-c3ccc(=O)[nH]n3)o2)cc1Cl,.,.
O=C(NCC(c1cccnc1)N1CCc2ccccc2C1)C(=O)Nc1ccccc1F (centres undefined),/,.
Cn1cc(-c2cc3n(n2)CCC(=O)N3CC(=O)NCc2ccccc2)c2ccccc21,/,.
CCCC(=O)Nc1ccc2nc(SCCOc3ccccc3)sc2c1,/,.
CCOC(=O)c1cccc2c1N[C@@H](c1ccc(F)cc1)[C@H]1CC=C[C@@H]21,/,.
Cc1ccc(C)c(S(=O)(=O)Nc2cc(SCC(=O)O)c(O)c3ccccc23)c1,.,3.5µM
COc1ccc(CNC(=O)C2CCCN(S(=O)(=O)c3ccc4c(ccn4C)c3)C2)c(OC)c1 (centres undefined),/,.
CCN1CCN(C2=C(NS(=O)(=O)c3ccc(Br)cc3)C(=O)c3ccccc3C2=O)CC1,.,44.7µM
COc1cc2c(cc1OC)C(c1cc(Br)ccc1F)N(C(=O)CCl)CC2 (centres undefined),.,0.79µM
Cc1cc(/C=N/NC(=O)C(O)(c2ccccc2)c2ccccc2)c(C)n1-c1ccc(C(=O)O)cc1,.,.
O=C(C#Cc1ccccc1)c1ccc([N+](=O)[O-])cc1,.,0.32µM
O=[N+]([O-])/C(=C\Nc1ccc(F)cc1F)S(=O)(=O)c1ccccc1,.,10µM
Cc1ccc(N2C(=O)CC(Sc3ncn[nH]3)C2=O)cc1C (centres undefined),.,0.32µM
O=C1CC(N2CCN(c3ccccc3Cl)CC2)C(=O)N1c1ccccc1 (centres undefined),.,45µM
CCCN(C(=O)Cn1cnc2sc(C)c(S(=O)(=O)N3CCN(c4ncccn4)CC3)c2c1=O)c1cccc(C)c1,/,.
O=C(c1ccco1)N1CCc2ccccc21,.,.
COc1ccccc1C1C=C(c2ccc(Cl)cc2)Nc2nc(-c3ccc(Cl)cc3)nn21 (centres undefined),/,.
CC(=O)c1cccc(NC(=O)COC(=O)c2ccc(S(C)(=O)=O)c([N+](=O)[O-])c2)c1,.,3.2µM
O=C(CSc1cn(CC(=O)N2CCCCC2)c2ccccc12)Nc1ccccc1F,/,.
CNC(=O)COC(=O)c1cc(-c2ccco2)nc2ccccc12,.,2.8µM
Cc1nn2c(=O)cc(COC(=O)c3ccc(NC(=O)C4CCCCC4)cc3)nc2s1,/,.
CCOc1cc(C(=O)Nc2ccc(C(=O)NCCN(CC)CC)cc2)ccc1OCC(=O)N1CCOCC1,.,35µM
SMILES,SARS PLP yeast,Sm TGR block
COc1ccc(OC)c(CCNC(=O)c2c(C)oc3ncn(CC(C)C)c(=O)c23)c1,/,.
c1ccc(Cc2noc(CN3CCCN(C4Cc5ccccc5C4)CC3)n2)cc1,.,25µM
Cc1nc(N2CCN(C(=O)c3ccco3)CC2)c2c3c(sc2n1)CCC3,.,?
COc1ccccc1-c1n[nH]c(=S)n1Cc1ccco1,.,40µM
O=C(CC(c1ccco1)C1CCCCC1=O)c1ccco1 (centres undefined),.,50µM
CCc1ccc(NC(=O)CC2C(=O)N(c3ccccc3)C(=O)N2C(C)C)cc1 (centres undefined),/,.
N#CC(C#N)=Cc1ccc(-c2ccccc2)o1,.,?
CC(=O)C(=Cc1ccc(O)cc1)C(C)=O,.,45µM
CC1(C)CC2(CC(c3ccc(F)cc3)c3ccc(O)cc3O2)NC(=S)N1 (centres undefined),.,.
CCN(CC)CCNC(=O)c1ccc2c(=O)n3nc(Nc4ccccc4)sc3nc2c1,/,.
O=C1C(=C2CCCCC2)SC(=S)N1Cc1ccco1,.,20µM
CCN(CC)C(=O)Cn1cc(C(=O)C(=O)NCc2ccco2)c2ccccc21,.,40µM
O=C(CSC1=Nc2ccccc2C2=NC(Cc3ccccc3)C(=O)N12)Nc1cccc(Cl)c1 (centres undefined),/,.
O=C(NC1CCCCC1)c1ccc2c(c1)N(Cc1ccc(Cl)cc1)C(=O)c1ccccc1S2(=O)=O,/,.
COc1cc(NC(=O)C2CCN(S(=O)(=O)c3c(C)noc3/C=C/c3cccs3)CC2)cc(OC)c1,/,.
CCOc1cc(C(=O)NCc2ccccc2)ccc1OCC(=O)N1CCOCC1,.,.
O=C(O)c1ccc(CNCc2ccc(Cl)cc2)s1,/,.
CN(C)c1ccc(CN(C(=O)/C=C/c2ccco2)C2CCS(=O)(=O)C2)cc1 (centres undefined),.,25µM
Cc1ccc2occ(CC(=O)N(Cc3ccc(C(C)C)cc3)C3CCS(=O)(=O)C3)c2c1 (centres undefined),/,.
